Compound activity as filed in PubChem BioAssay.
ST2 inh = blocks human ST2 binding to IL-33; Q01638; AlphaLISA ST2-Fc/biotin-IL-33 interaction, 1 h; inhibition, % for hits at 17 µM; hit rate 2.3% among 78,000; in the data active = inhibition above about 30%
Target sequence (Q01638 whole entry, looked up): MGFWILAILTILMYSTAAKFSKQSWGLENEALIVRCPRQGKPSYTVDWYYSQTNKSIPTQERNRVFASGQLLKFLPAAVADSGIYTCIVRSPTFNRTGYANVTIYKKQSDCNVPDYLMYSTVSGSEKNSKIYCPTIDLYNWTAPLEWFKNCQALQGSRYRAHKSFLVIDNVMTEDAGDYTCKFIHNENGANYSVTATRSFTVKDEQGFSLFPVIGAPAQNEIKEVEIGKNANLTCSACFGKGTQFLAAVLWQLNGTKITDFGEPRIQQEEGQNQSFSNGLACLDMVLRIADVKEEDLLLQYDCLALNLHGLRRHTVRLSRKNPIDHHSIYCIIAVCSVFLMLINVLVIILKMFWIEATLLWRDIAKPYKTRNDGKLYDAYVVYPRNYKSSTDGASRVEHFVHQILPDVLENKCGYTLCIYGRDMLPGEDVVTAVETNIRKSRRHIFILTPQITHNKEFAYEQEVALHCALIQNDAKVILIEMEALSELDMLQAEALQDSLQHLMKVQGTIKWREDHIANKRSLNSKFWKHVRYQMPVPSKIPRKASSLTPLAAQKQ
* = called active by the depositor; i = inactive. The entries come from a sample that favours hits as a whole.

SMILES | ST2 inh
O=C(O)c1ccccc1CN1CCCN(Cc2ccccc2F)CC1 | i
CCSc1sc(CC)cc1CO | i
O=c1oc2cc(O)ccc2cc1-c1nc(-c2ccc3ccccc3c2)cs1 | i
Cn1c(=O)c2c(SCC(=O)Nc3ccccc3)nc(-c3cccs3)nc2n(C)c1=O | i
COc1ccc(C(=O)N2CC[C@@H](CC(=O)O)[C@@H](CCN3CCN(c4cccc(C(F)(F)F)c4)CC3)C2)cc1 | i
CN1CCc2cc(O)c(O)cc2C(c2ccccc2)C1 (centres undefined) | i
O=[N+]([O-])c1ccc(S(=O)(=O)Nc2ccccc2)cc1 | i
CC(NC(=O)c1cccc(-n2cccn2)c1)c1nnc2n1CCNCC2 (centres undefined) | i
Cc1ccccc1N1CCN(Cc2ccco2)CC1 | i
CC1=NN(c2cccc(Br)c2)C(=O)/C1=C/c1ccc(-c2ccc3c(c2)C(=O)OC3)o1 | i
NC(=O)CCn1c(COc2ccc(Cl)cc2Cl)nc2ccccc21 | i
Cc1cccn2c(CC(=O)NC[C@@H]3C[C@@H]4C=C[C@H]3C43CC3)cnc12 | i
Cc1ccc(C(=O)O)cc1-c1ccc(C=C2C(=O)OC3(CCCCC3)OC2=O)o1 | i
Cc1ccc(N(CC(=O)O)S(C)(=O)=O)cc1C | i
O=C(c1noc2c1CCc1ccccc1-2)N1CCN(c2ccc(F)cc2)CC1 | i
Cn1c(=O)cc(SCC(=O)N2CCCCCC2)c2ccccc21 | i
CC1=NN(c2cccc(F)c2)C(=O)/C1=C/c1ccc(N(C)C)cc1 | i
CCOC(=O)C1CCCN(C(=O)c2cn(CC(C)C)c(=O)c3cc(OC)c(OC)cc23)C1 (centres undefined) | i
CC(=O)Nc1ccc(OCc2ccccc2)cc1 | i
CN(C)c1nc2c(c(-c3ccccc3CN3CCOCC3)n1)CCCC2 | i
CCc1ccc(Nc2nnc(Cc3ccccc3)c(=O)[nH]2)cc1 | i
CCN(CC)CCNC(=O)CN1C(=O)/C(=C\c2ccc(C(F)(F)F)cc2)Sc2ccccc21 | 37%*
C=CCN1C(=Nc2cccnc2)SCC1(O)c1ccc(OC)cc1 (centres undefined) | 61%*
COc1ccc(C2CC(c3ccccc3)=NN2S(=O)(=O)c2ccccc2)cc1 (centres undefined) | i
CCc1nnc(NC(=O)CSc2ncn[nH]2)s1 | i
SMILES | ST2 inh
CCn1cc(C(=O)NCCC(C)C)c(=O)c2cc(S(=O)(=O)N3CC(C)CC(C)C3)ccc21 (centres undefined) | i
CN(C)c1ccc(/C=C/c2[nH]c(=O)[nH]c(=O)c2[N+](=O)[O-])cc1 | i
COC(=O)c1cc(C(=O)OC)cc(N2C(=O)C3C4C=CC(C4)C3C2=O)c1 (centres undefined) | i
Cc1ccc(-c2nnc(-c3nc(N(C)Cc4ccco4)c4ccccc4n3)o2)cc1 | i
CCC(c1cccnc1)N(C)CCn1c(=O)oc2ccccc21 (centres undefined) | i
COc1c[nH]c(C(=O)N2C[C@@H]3[C@@H]4CC[C@@H](C4)[C@@H]3C2)cc1=O | i
COc1ccc(-c2c3c(=O)n(C)c(=O)n(C)c3cn2-c2cccc([N+](=O)[O-])c2)cc1 | i
CC(=O)N1/C(=C/c2ccc(N(C)C)cc2)C(=O)c2ccccc21 | 66%*
CN(Cc1ccc2c(c1)OCCO2)Cc1cn[nH]c1-c1ccc(F)cc1 | i
Fc1ccccc1OCCCn1ccnc1 | i
Cc1ccc(S(=O)(=O)N2CCN(c3nc(-c4cccs4)cs3)CC2)cc1 | 32%*
Cc1cccc(NC(=O)CCN2C(=O)S/C(=C\c3ccccc3)C2=O)c1 | i
COc1ccc(OC)c(N2C(=O)C3CCCCC3C2=O)c1 (centres undefined) | i
Nc1ccc(Br)cc1-c1nc2ccccc2[nH]c1=O | i
O=[N+]([O-])c1cc(C=Nc2c(-c3ccco3)nc3ccccn23)c(Cl)cc1Cl | 44%*
Cc1ccc2c(C)ccc(O)c2n1 | 31%*
CCCOc1ccc(C(O)=C2C(=O)C(=O)N(c3nccs3)C2c2cccs2)cc1 (centres undefined) | i
COc1cc(/C=C2\C(=O)NC(=O)N(c3cccc(C)c3)C2=O)cc(Cl)c1O | i
Cc1ccc2nc(-c3ccc(N)cc3O)oc2c1 | 34%*
COc1ccc(-n2nc(C(=O)NC3CC3)c3c4ccccc4n(C)c3c2=O)cc1Cl | i
CC1=NN2C(=N)CC(=O)N=C2S1 | i
O=S(=O)(c1cccc(-c2nnc(-c3ccccc3)o2)c1)N1CCOCC1 | i
COc1cc(Br)cc(/C=C/c2ccc3cccc(O)c3n2)c1O | 38%*
Cc1ccc(NC(=O)c2ccccc2C)c([N+](=O)[O-])c1 | i
CCc1ccccc1NC(=O)c1c(OC)cccc1OC | i
SMILES | ST2 inh
Cc1ccc([N+](=O)[O-])cc1N=Cc1nc(-c2ccccc2F)oc1O | i
CCn1cc(SCC(=O)Nc2nnc(C)s2)c2ccccc21 | i
COC(=O)[C@@H]1CCCN1Cc1cnc2c(-c3ccccc3)cnn2c1 | i
Cc1cc(NC(=O)CSc2n[nH]c(C)c2[N+](=O)[O-])no1 | i
Cc1cc(C)nc(SCC(=O)N=C2NC(=O)CS2)n1 | i
O=C(Nc1ccc(N2CCOCC2)cc1)c1ccccc1 | i
C=CCNC(=O)c1noc2c1CCc1cc(OC)ccc1-2 | i
CC(=O)N1c2ccccc2N=C(c2ccccc2)CC1c1ccccc1 (centres undefined) | i
Cc1ccc2oc(-c3cc(N)ccc3O)nc2c1 | 45%*
COc1ccc(C(=O)Nc2cc(OC)cc(OC)c2)cc1 | i
N#Cc1nc(COc2ccc(Cl)cc2)oc1N1CCCCC1 | 73%*
O=[N+]([O-])c1ccc(-c2nc3ccccc3o2)cc1 | i
Cc1nc2cc(C(=O)N3CCNC(=O)C3)ccc2s1 | i
O=C(c1ccc2c(c1)C1C=CCC1C(c1ccc(Cl)cc1)N2)N1CCOCC1 (centres undefined) | 63%*
Cc1cc(C)c([N+](=O)[O-])cc1-c1ccc(C=C2C(=O)NC(=O)NC2=O)o1 | 36%*
Cc1cc2ccccc2c(=O)n1CC(=O)N1CCCCCC1 | i
CN(Cc1ccccc1)Cc1ccncc1 | i
CCOc1ccc(NC(=O)c2ccccc2Br)c([N+](=O)[O-])c1 | 36%*
COc1ccc(NC(=O)CCCn2nc(C)c([N+](=O)[O-])c2C)cc1 | i
Cc1[nH]c2ccc(Cl)cc2c(=O)c1CN(C)Cc1ccccc1 | i
NNc1ncc(Cl)cc1Cl | i
CCOc1ccccc1C1C(C(=O)OC2CCCC2)=C(C)NC2=C1C(=O)C(C(=O)OC)C(C)C2 (centres undefined) | i
CCOc1ccc(N2COc3ccc(OCC)cc3C2)cc1 | i
CCCCn1cnc2cc(NCc3ccccc3OCC)ccc21 | i
O=c1c(Oc2ccc(F)cc2)coc2c(O)c(O)ccc12 | 41%*
SMILES | ST2 inh
Cc1noc(C)c1C1CCCN1C1CCN(c2ccc3c(c2)OCO3)CC1 (centres undefined) | i
CN1CCc2c(sc3c2C(=O)NC(c2ccc(Cl)c(Cl)c2)N3)C1 (centres undefined) | i
COc1cccc(CNC(=O)CCC2CCCN(C(=O)c3ccc4cccc(F)c4n3)C2)c1 (centres undefined) | i
O=C1C(c2cccc(Br)c2)N(Cc2ccccc2)C(=O)CN1C1CCCCC1 (centres undefined) | i
Cc1ccc(Oc2ncccc2CNc2ncccc2Cl)cn1 | i
CC1=NN(c2ccc(I)cc2)C(=O)/C1=C/c1ccc(N(C)C)cc1 | 38%*
